From PubChem BioAssay
In the library only some 3.7% were active in any assay of this set; here they are far more common.
UGM FP inh: blocks M. tuberculosis UGM enzyme; P9WIQ1; purified UGM, fluorescence polarization probe displacement; inhibition, % at 10 µM; hit rate 0.06% among 320,000; AID 504406; in the data active means inhibition above about 10%, passing the limit was not always enough
Target sequence (P9WIQ1 whole entry, looked up): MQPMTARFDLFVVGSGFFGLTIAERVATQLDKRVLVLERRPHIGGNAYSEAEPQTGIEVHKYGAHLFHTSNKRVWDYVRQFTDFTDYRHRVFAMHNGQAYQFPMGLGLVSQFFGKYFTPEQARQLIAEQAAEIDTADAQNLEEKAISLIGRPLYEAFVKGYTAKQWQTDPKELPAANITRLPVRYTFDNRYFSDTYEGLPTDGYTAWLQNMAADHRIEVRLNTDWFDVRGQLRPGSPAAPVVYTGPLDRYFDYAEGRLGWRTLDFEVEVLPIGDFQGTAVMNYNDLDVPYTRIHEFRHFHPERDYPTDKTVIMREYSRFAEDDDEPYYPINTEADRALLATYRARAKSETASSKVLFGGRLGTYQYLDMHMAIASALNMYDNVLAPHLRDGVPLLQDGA
FadD28 FP inh: blocks FadD28 binding to the bisubstrate probe | AID 588549 | hit rate 0.22% among 360,000 | fluorescence polarization | inhibition, % at 12.5 µM; in the data active means inhibition above about 8.5%, passing the limit was not always enough
GDH-TPI counter-1: GDH-TPI coupled enzyme inhibition counter-screen; GDH-TPI coupled enzyme counterscreen, NADH absorbance; inhibition, % at 4.8 µM; hit rate 1.2% among 360,000; in the data active means inhibition above about 30%;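 further: 0% = DMSO wells and 100% = wells lacking the enzyme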
Rv3671c inh: Rv3671c (M. tuberculosis) protease inhibition; inhibition, % at 5.96 µM; hit rate 0.048% among 320,000; AID 2606; in the data active means inhibition above about 38%;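 further: extracellular domain of Rv3671c used as enzyme; 0% = enzyme with DMSO and 100% = no enzyme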
Mtb betalactam: beta-lactam sensitization of Mtb H37Rv; M. tuberculosis H37Rv growth with meropenem, percent inhibition; inhibition, % at 25 µM; hit rate 0.27% among 330,000; AID 434955; call rule not given here;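 further: growth measured after seven days incubation then overnight dye step; 0% = bacteria only wells and 100% = bacteria with antibiotic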
FBA Mtb inh: inhibitors of M. tuberculosis fructose-bisphosphate aldolase; inhibition, % at 1 µM; purified M. tuberculosis FBA, fluorescence read-out; P9WQA3; AID 588726; hit rate 2.3% among 360,000;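 further: 0% = vehicle and 100% = reference inhibitor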
Mtb FBA confirm: Mtb FBA inhibition, confirmed. shares compounds with FBA Mtb inh. purified M. tuberculosis FBA, fluorescence read-out. inhibition, % at 1 µM. hit rate 78% among 5,600;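 further: 0% = vehicle wells and 100% = reference inhibitor wells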
GDH-TPI counter-2: GDH-TPI inhibition counter-screen for FBA inhibitors. shares compounds with FBA Mtb inh. GDH-TPI coupled enzyme counterscreen, fluorescence. inhibition, % at 1 µM. hit rate 81% among 5,600. AID 652141; in the data active means inhibition above about 10%
GDH-TPI DR: inhibits GDH-TPI coupling enzymes in dose response | shares compounds with FBA Mtb inh | hit rate 79% among 170 | GDH-TPI coupled enzyme assay, fluorescence, artifact counterscreen | AID 652145 | IC50, µM; call rule not given here
Active calls of the source: *; ? = inconclusive; . = no result given; + = active, no number. Unless noted, no stated cut-off is given here; in the data, active means inhibition above about 27%; inactive means the rest.

SMILES	UGM FP inh	FadD28 FP inh	GDH-TPI counter-1	Rv3671c inh	Mtb betalactam	FBA Mtb inh	Mtb FBA confirm	GDH-TPI counter-2	others
CCS(=O)(=O)c1nc(S(=O)(=O)c2ccc(C)cc2)c(NCCCN2CCCC2=O)s1	1	-2	8	3	0	3	.	.
O=c1c2c(nc3n1CCCCC3)-c1ccccc1CC21CCCCC1	1	-1	6	-5	23	1	.	.
COc1ccc(-c2sc3cc4c(cc3c2C#Cc2ccc(N)cc2)OCO4)cc1	-2	-3	26	7	58	66*	70*	66*
CCOC(=O)c1cc2c(=O)n3ccccc3nc2n(C(C)C)c1=NC(=O)c1c(-c2c(F)cccc2Cl)noc1C	2	-3	3	-10	5	26	.	.
CCN(CC)Cc1c(O)ccc2c(=O)c(Oc3ccccc3OC)coc12	-1	-1	10	-5	-3	71*	+	+
CCOP(=O)(OCC)c1nc(-c2ccc(Cl)cc2)oc1NCc1ccccc1	-1	-2	14	4	-2	79*	80*	102*
CSc1ccc(CNC(=O)C2(C)CCCN2CC(C)C)cc1 (stereo unspecified)	.	-2	-3	.	.	-2	.	.
CC(=O)NC(c1cccc(F)c1)c1nc(-c2ccccc2)cs1 (stereo unspecified)	.	1	16	.	.	3	.	.
Cc1ccc(C)c(NC(=O)CSc2nc3nc(-c4cccs4)cc(C(F)(F)F)c3c(=O)[nH]2)c1	-1	-6	5	-48	-3	44*	86*	82*
C[C@H](NS(=O)(=O)c1c(Cl)cccc1Cl)C(=O)NNC(=O)COc1ccccc1F	0	-2	3	2	-2	20	.	.
COC(=O)CCS(=O)(=O)c1nc(-c2ccccc2)cc(C(F)(F)F)n1	-2	-3	-3	0	99	5	.	.
C[C@@H]1CN([C@@H](C)CO)C(=O)CCCn2nncc2CO[C@H]1CN(C)S(=O)(=O)c1cn(C)cn1	.	-1	0	.	.	2	.	.
O=C(COc1ccc(/C=N/NC(=O)c2ccncc2)cc1)Nc1cccc([N+](=O)[O-])c1	2	-1	17	-17	98	4	.	.
COC(=O)c1ccc(/C=C/c2ccc3cccc(OC)c3n2)cc1	3	-2	37*	-22	57	60*	+	+
COc1cc(O)c(C=NN2C(=O)CSC2=S)c(OC)c1	.	-2	15	.	.	0	.	.
Cc1ccc(S(=O)(=O)NNc2c3ccccc3nc3ccc(Cl)cc23)cc1	.	-1	10	.	.	91*	42*	28*
COc1cc(C(=O)NCCNc2nc3cc(C)ccc3cc2C#N)cc(OC)c1OC	0	0	10	-3	-2	13	.	.
COc1ccc2[nH]c3c(Cl)ncnc3c2c1	1	-2	6	-2	4	2	.	.
CCOc1ccccc1Oc1c(C)oc2c(CN3CCN(CCO)CC3)c(O)ccc2c1=O	4	0	15	-3	-3	80*	-11	-8
CC(=O)C1=CCC(c2ccc(Cl)cc2)N(S(=O)(=O)c2ccc(C)cc2)C1 (stereo unspecified)	.	-7	.	.	.	-2	.	.
O=C(CN1CCN(C(=O)c2ccco2)CC1)Nc1cc(S(=O)(=O)N2CCCC2)ccc1Cl	.	-2	-1	.	.	0	.	.
COP(=O)(OC)c1nc(-c2ccccc2)oc1N1CCOCC1	5	-2	-3	0	-5	89*	83*	56*
C=CCOc1ccc(/C=C/C(=O)Nc2ccc(C(=O)NC)cc2)cc1	-2	-2	23	-18	5	45*	44*	37*
CC(=O)Nc1sc(N/N=C/c2ccccc2)nc1-c1ccc(C)cc1	6	-3	6	1	1	1	.	.
CN(Cc1ccccc1)C(=O)COC(=O)c1ccc(Cl)cc1N	-3	-3	0	-7	7	50*	101*	90*
SMILES	UGM FP inh	FadD28 FP inh	GDH-TPI counter-1	Rv3671c inh	Mtb betalactam	FBA Mtb inh	Mtb FBA confirm	GDH-TPI counter-2	others
Cc1cc(C[n+]2ccccc2)c2nsnc2c1	-1	-2	11	2	-5	31*	97*	72*
COc1cccc2[nH]c(C(=O)NCC3CCCO3)cc12 (stereo unspecified)	-2	-1	-7	7	-4	32*	126*	97*
COc1ccc2c(c1)cc(C(=O)N[C@@H](Cc1ccccc1)C(=O)O)n2C	2	-1	1	-6	-2	92*	121*	88*
O=C(N/N=C/c1ccoc1)c1ccc(Cl)cc1	-2	-4	4	1	-12	-1	.	.
COc1ccc(N(C)C(=O)c2cc3c(s2)-c2ccccc2OC3)c(OC)c1	-2	-3	30	-22	?	4	.	.
O=C(CCc1ccc(O)cc1)NN=Cc1ccc2c(c1)OCO2	.	-4	12	.	.	-3	.	.
CNc1cnc(-c2ccsc2)cn1	.	-3	9	.	.	88*	134*	110*
COc1c2ccoc2nc2c(OC)cccc12	-2	-1	14	1	4	55*	113*	97*
CCOC(=O)C1CCN(C(=O)c2cc3cc4cc(OC)ccc4nc3o2)CC1	1	-1	19	-6	-8	55*	109*	98*
COc1ccc2oc(C(=O)OCC(=O)N3CCN(C(C)=O)CC3)c(C)c2c1	0	-2	-1	-2	2	43*	59*	42*
Cc1ccc(C(=O)OCC(=O)NNC(=O)COc2ccc(Cl)cc2)c(O)c1	4	-1	7	-16	-6	3	.	.
Cc1cc2[nH]c(=O)c(=O)[nH]c2cc1S(=O)(=O)NC1CCC(C)CC1 (stereo unspecified)	-1	-1	14	-12	3	29*	191*	188*
CC1CCCC(NC(=O)CSc2nnc(-c3cccnc3)n2N)C1C (stereo unspecified)	2	-1	-3	1	-4	0	.	.
Cc1cc(C)c(C#N)c(N2CCCC2)n1	-2	1	13	1	1	30*	135*	92*
CC1=C(C)CC(C(=O)Nc2nccs2)C(C(=O)O)C1 (stereo unspecified)	-1	-4	-16	7	-2	-3	.	.
CCOc1ccc2oc(C(=O)OCC(=O)N3CC(C)OC(C)C3)c(C)c2c1 (stereo unspecified)	1	-2	5	-3	3	46*	+	+
COc1ccc(S(=O)(=O)Nc2ccccc2C(=O)Nc2nc(-c3ccc(F)cc3)cs2)cc1OC	.	4	11	-27	-2	33*	92*	68*
